# About 79,000 compounds went through this panel and 15% of them were active in at least one assay; those are over-represented in the sample as a whole. Values without a mark were called inactive. Activity calls are given as the source filed them. Cut-off read from the data, not from the text of the source: active = growth inhibition above about 70%; inactive = the rest.
# Experiments:
# [1] = NCI Yeast Anticancer Drug Screen. Data for the rad52 strain (AID 147);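 note: 0% = growth of vehicle-treated control cultures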; conditions: S. cerevisiae rad52 mutant growth inhibition, stronger effect = higher value
# How it was run: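 Here a repair-compromised yeast strain receives each compound; its growth is then quantified and normalised to vehicle-only controls.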
# [2] = NCI Yeast Anticancer Drug Screen. Data for the wt1 strain (AID 149);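 note: 0% = growth of vehicle-treated wt1 cultures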; conditions: S. cerevisiae wt1 strain (SPY 50644) growth inhibition, stronger effect = higher value
# How it was run: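 Vehicle-normalised growth inhibition; strain wt1; compound exposure.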
# [3] = NCI Yeast Anticancer Drug Screen. Data for the rad50EPP+ strain (AID 151);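 note: 0% = growth of vehicle-treated control cultures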; conditions: S. cerevisiae rad50 mutant strain, stronger effect = higher value
# How it was run: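 Read-out is yeast growth inhibition relative to vehicle; cells used were the rad50EPP+ strain.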
# [4] = NCI Yeast Anticancer Drug Screen. Data for the mgt1 strain (AID 153); conditions: S. cerevisiae mgt1 mutant growth inhibition, stronger effect = higher value
# How it was run: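 Measured: inhibition of mgt1 yeast growth by compound, normalized to vehicle-treated cultures.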
# [5] = NCI Yeast Anticancer Drug Screen. Data for the rad50 strain (AID 155);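 note: 0% = growth of vehicle-only cultures of the same strain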; conditions: S. cerevisiae rad50 strain growth inhibition, stronger effect = higher value
# How it was run: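 A DNA repair-deficient yeast mutant serves as the test organism; compound-induced growth inhibition is calculated against vehicle-treated cells.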
# [6] = NCI Yeast Anticancer Drug Screen. Data for the mec2-1 strain (AID 157); conditions: S. cerevisiae mec2-1 strain, stronger effect = higher value
# How it was run: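 Using mec2-1 yeast: add compound, measure growth, express inhibition versus vehicle-treated cultures.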
# [7] = NCI Yeast Anticancer Drug Screen. Data for the rad14 strain (AID 159);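 note: 0% = growth of vehicle-treated control cultures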; conditions: S. cerevisiae rad14 strain growth inhibition, stronger effect = higher value
# How it was run: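 Vehicle-treated cultures served as the baseline for growth inhibition of a DNA repair-mutant yeast strain exposed to each compound.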
# [8] = NCI Yeast Anticancer Drug Screen. Data for the sgs1 mgt1 strain (AID 161);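 note: 0% = growth of cultures given vehicle only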; conditions: S. cerevisiae sgs1 mgt1 strain, stronger effect = higher value
# How it was run: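 Growth of a repair-deficient yeast mutant was monitored after compound treatment and expressed as inhibition relative to vehicle-treated cultures.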
# [9] = NCI Yeast Anticancer Drug Screen. Data for the CLN2oe strain (AID 163);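 note: 0% = growth of vehicle-only control cultures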; conditions: S. cerevisiae CLN2oe strain, stronger effect = higher value
# How it was run: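 Whole-cell yeast growth assay. A strain engineered for altered cell-cycle control received compound, and inhibition relative to vehicle-treated cultures was recorded.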
# [10] = NCI Yeast Anticancer Drug Screen. Data for the cln2 rad14 strain (AID 165);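 note: 0% = growth equal to vehicle treated cultures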; conditions: S. cerevisiae cln2 rad14 strain, stronger effect = higher value
# How it was run: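 Yeast strain cln2 rad14, bearing defects in cell cycle control and DNA repair, serves as the test system; values reflect growth inhibition compared with vehicle.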
# [11] = NCI Yeast Anticancer Drug Screen. Data for the bub3 strain (AID 167); conditions: S. cerevisiae bub3 mutant strain, stronger effect = higher value
# How it was run: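 Inhibition values come from growth of compound-treated mutant yeast normalised to vehicle-treated controls.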
# [12] = NCI Yeast Anticancer Drug Screen. Data for the wt2 strain (AID 169);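 note: 0% = growth of vehicle-treated yeast cultures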; conditions: S. cerevisiae wt2 strain growth inhibition, stronger effect = higher value
# How it was run: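 Treated yeast vs. vehicle-treated yeast: growth inhibition determined.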
# [13] = NCI Yeast Anticancer Drug Screen. Data for the mlh1 strain (AID 171);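 note: 0% = growth of vehicle-treated control cultures of the same strain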; conditions: S. cerevisiae mlh1 strain growth inhibition, stronger effect = higher value
# How it was run: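 A yeast strain with a defined genetic lesion serves as the test organism. Cultures receive compound or vehicle, and growth is measured.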
# [14] = NCI Yeast Anticancer Drug Screen. Data for the sgs1 strain (AID 173);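 note: 0% = growth of vehicle-only control cultures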; conditions: S. cerevisiae sgs1 mutant, stronger effect = higher value
# How it was run: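 A genetically defined yeast mutant is incubated with the test compound, and its growth is compared to that of the same strain given vehicle.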
# [15] = NCI Yeast Anticancer Drug Screen. Data for the mlh1 rad18 strain (AID 175); conditions: S. cerevisiae mlh1 rad18 strain growth inhibition, stronger effect = higher value
# How it was run: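 Steps: expose repair-defective yeast to compound; measure growth; express inhibition against vehicle-treated controls.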
# [16] = NCI Yeast Anticancer Drug Screen. Data for the rad18 strain (AID 177); conditions: S. cerevisiae rad18 mutant growth inhibition, stronger effect = higher value
# How it was run: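 Measured value is growth inhibition of a yeast strain bearing a DNA repair alteration, referenced to vehicle-treated cells.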
# [17] = at 5.0 µM (retest, dose inferred, filed as 0.5)
# [18] = at 50.0 µM (retest, dose inferred, filed as 5.0)
compound,measurement,setting,value
CN(C)c1ccc(N=Nc2ccncc2)cc1,growth inhibition,[1]; at 1.2 µM,1%
same,growth inhibition,[1]; at 3.7 µM,1%
same,growth inhibition,[1]; at 11.0 µM,15%
same,growth inhibition,[1]; at 33.0 µM,33%
same,growth inhibition,[1]; at 100.0 µM,71% (active)
same,growth inhibition,[2]; at 1.2 µM,-7%
same,growth inhibition,[2]; at 3.7 µM,-3%
same,growth inhibition,[2]; at 11.0 µM,-1%
same,growth inhibition,[2]; at 33.0 µM,-1%
same,growth inhibition,[2]; at 100.0 µM,40%
same,growth inhibition,[3]; at 1.2 µM,3%
same,growth inhibition,[3]; at 3.7 µM,12%
same,growth inhibition,[3]; at 11.0 µM,64%
same,growth inhibition,[3]; at 33.0 µM,87% (active)
same,growth inhibition,[3]; at 100.0 µM,82% (active)
same,growth inhibition,[4]; at 1.2 µM,-2%
same,growth inhibition,[4]; at 3.7 µM,12%
same,growth inhibition,[4]; at 11.0 µM,31%
same,growth inhibition,[4]; at 33.0 µM,35%
same,growth inhibition,[4]; at 100.0 µM,49%
same,growth inhibition,[5]; at 1.2 µM,8%
same,growth inhibition,[5]; at 3.7 µM,11%
same,growth inhibition,[5]; [17],-86%
same,growth inhibition,[5]; at 11.0 µM,31%
same,growth inhibition,[5]; at 33.0 µM,55%
same,growth inhibition,[5]; [18],27%
same,growth inhibition,[5]; at 50.0 µM,82.3% (active)
same,growth inhibition,[5]; at 100.0 µM,77% (active)
same,growth inhibition,[6]; at 1.2 µM,-2%
same,growth inhibition,[6]; at 3.7 µM,7%
same,growth inhibition,[6]; [17],-41%
same,growth inhibition,[6]; at 11.0 µM,19%
same,growth inhibition,[6]; at 33.0 µM,18%
same,growth inhibition,[6]; [18],-3%
same,growth inhibition,[6]; at 50.0 µM,53.1%
same,growth inhibition,[6]; at 100.0 µM,67%
same,growth inhibition,[7]; at 1.2 µM,9%
same,growth inhibition,[7]; at 3.7 µM,31%
same,growth inhibition,[7]; at 11.0 µM,51%
same,growth inhibition,[7]; at 33.0 µM,47%
same,growth inhibition,[7]; at 100.0 µM,52%
same,growth inhibition,[8]; [17],-19%
same,growth inhibition,[8]; [18],32%
same,growth inhibition,[8]; at 50.0 µM,70.6% (active)
same,growth inhibition,[9]; at 1.2 µM,13%
same,growth inhibition,[9]; at 3.7 µM,22%
same,growth inhibition,[9]; at 11.0 µM,37%
same,growth inhibition,[9]; at 33.0 µM,38%
same,growth inhibition,[9]; at 100.0 µM,36%
same,growth inhibition,[10]; [17],-36%
same,growth inhibition,[10]; [18],2%
same,growth inhibition,[10]; at 50.0 µM,37.1%
same,growth inhibition,[11]; at 1.2 µM,4%
same,growth inhibition,[11]; at 3.7 µM,22%
same,growth inhibition,[11]; [17],-13%
same,growth inhibition,[11]; at 11.0 µM,60%
same,growth inhibition,[11]; at 33.0 µM,78% (active)
same,growth inhibition,[11]; [18],73% (active)
same,growth inhibition,[11]; at 50.0 µM,86.5% (active)
same,growth inhibition,[11]; at 100.0 µM,86% (active)
same,growth inhibition,[12]; at 1.2 µM,3%
same,growth inhibition,[12]; at 3.7 µM,7%
same,growth inhibition,[12]; at 11.0 µM,22%
same,growth inhibition,[12]; at 33.0 µM,23%
same,growth inhibition,[12]; at 100.0 µM,20%
same,growth inhibition,[13]; at 1.2 µM,7%
same,growth inhibition,[13]; at 3.7 µM,11%
same,growth inhibition,[13]; at 11.0 µM,29%
same,growth inhibition,[13]; at 33.0 µM,42%
same,growth inhibition,[13]; at 100.0 µM,47%
same,growth inhibition,[14]; at 1.2 µM,15%
same,growth inhibition,[14]; at 3.7 µM,41%
same,growth inhibition,[14]; at 11.0 µM,63%
same,growth inhibition,[14]; at 33.0 µM,67%
same,growth inhibition,[14]; at 100.0 µM,68%
same,growth inhibition,[15]; [17],-82%
same,growth inhibition,[15]; [18],4%
same,growth inhibition,[15]; at 50.0 µM,67.7%
same,growth inhibition,[16]; at 1.2 µM,6%
same,growth inhibition,[16]; at 3.7 µM,24%
same,growth inhibition,[16]; at 11.0 µM,35%
same,growth inhibition,[16]; at 33.0 µM,19%
same,growth inhibition,[16]; at 100.0 µM,31%

# Reference: PubChem BioAssay (NCI)
